Experimental data taken from PubChem BioAssay (NCATS).
Where “and” joins values, the source holds several entries; their conditions need not be identical. Identical values can stand only once. Records with an inconclusive call do not appear. Entries that show only a call come without a potency. The source holds several records for some structures; these can differ, active in one and inactive in another. Calls of active or inactive are those of the source. The call rests on the fitted dose curve; in most records, active means well fitted curve in the direction sought with a large enough effect; inconclusive means small, poorly fitted or top-dose-only effect, or another doubt; inactive means no such curve, though single readings can be large; an effect the other way counts as inactive or inconclusive.

What was measured:
[1] = target: M-phase phosphoprotein 8 (Homo sapiens) (UniProt Q99549); assay: qHTS Validation Assay for Inhibitors for MPP8 Chromodomain Interactions with Methylated Histone Tails (AID 488949); further: nearly all actives have a fitted effect of over 55% in size; further: potency means the concentration at half of the fitted maximal effect
Procedure, shortened: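 MPP8 (50 nM) was preincubated with biotinylated H3(1-18)K9me3 peptide (50 nM) in PBS pH 7.4, 0.01% Tween-20 for 30 min at room temperature, then with compounds for 30 min; binding was detected by AlphaScreen.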

[2] = target: Chromobox protein homolog 1 (Homo sapiens) (UniProt P83916); assay: qHTS Validation Assay for Inhibitors of HP1-beta Chromodomain Interactions with Methylated Histone Tails (AID 488953); further: nearly all actives have a fitted effect of over 50% in size; further: potency means the concentration at half of the fitted maximal effect
Procedure, shortened: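 HP1-beta (50 nM) preformed 30 min with biotinylated H3(1-18)K9me3 peptide (50 nM) in PBS pH 7.4, 0.01% Tween-20. Compounds added for 30 min at room temperature. Complex disruption read by AlphaScreen with streptavidin donor/nickel chelate acceptor beads (10 ug/mL each).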

[3] = target: Methanococcus maripaludis chaperonin (MmCpn) (UniProt Q6LX38); assay: High-Throughput Screening for Modulators of Cytosolic Chaperonin Activity: MmCpn Primary Screen (AID 488978);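 further: 50 nM MmCpn enzyme hydrolysing 30 µM ATP at 37 °C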
Procedure, shortened: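 MmCpn (50 nM final) was preincubated with compound 5 min at RT, then 30 uM ATP (final) was added and the reaction ran 10 min at 37C. ADP produced was detected by Transcreener HTRF (ex 320 nm; em 590/665 nm).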

[4] = target: Transient receptor potential cation channel subfamily V member 1 (Homo sapiens) (UniProt Q8NER1); assay: HTS Assay for Compounds that Act as Enhancers of the Vanilloid Receptor 1 (AID 488979)
Procedure, shortened: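 TRPV1-expressing cells loaded with Fluo-8 calcium dye; compounds added and calcium influx read kinetically for 3 min (agonist phase), then capsaicin at EC20 added and read 2 min more for enhancement. Fluorescence ex 480/em 520 nm.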

[5] = target: Thyrotropin receptor (Homo sapiens) (UniProt P16473); assay: qHTS Assay for Antagonists of the Thyroid Stimulating Hormone Receptor (AID 488980); further: series mostly up to about 58 µM
Procedure, shortened: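 HEK293 cells transfected with human TSHR, suspended in HEPES-buffered HBSS with 70 uM RO 20-1724, were treated with compounds plus TSH at EC80 (4 nM final). cAMP was measured by competitive HTRF (cryptate anti-cAMP antibody, cAMP-d2 acceptor).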

[6] = target: D(1A) dopamine receptor (Homo sapiens) (UniProt P21728); assay: HTS Assay for Allosteric Agonists of the Human D1 Dopamine Receptor: Primary Screen for Agonists (AID 488981); further: potency means the concentration at half of the fitted maximal effect
Procedure, shortened: (§1)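 Tetracycline-induced HEK293 T-REx cells force-coupled to calcium signalling were incubated overnight at 30 C and dye-loaded at room temperature. Calcium flux over 180 s after compound addition flagged agonists; a further 180 s read after EC20 dopamine flagged potentiators.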

[7] = target: D(1A) dopamine receptor (Homo sapiens) (UniProt P21728); assay: HTS Assay for Allosteric Agonists of the Human D1 Dopamine Receptor: Primary Screen for Potentiators (AID 488982)
Procedure, shortened: as §1

[8] = target: D(1A) dopamine receptor (Homo sapiens) (UniProt P21728); assay: HTS Assay for Allosteric Agonists of the Human D1 Dopamine Receptor: Primary Screen for Antagonists (AID 488983);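 further: calcium flux response to an EC80 dopamine challenge measured with no-wash dye; nearly all actives have a fitted effect of over 65% in size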; further: potency means the concentration at half of the fitted maximal effect
Procedure, shortened: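 Tetracycline-induced HEK293 T-REx D1 line, force-coupled to calcium flux, read with no-wash calcium dye. Compound added after 10 s baseline, read 180 s for agonism, then EC80 dopamine added and read a further 180 s.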

[9] = target: ATP-dependent 6-phosphofructokinase (Trypanosoma brucei brucei) (UniProt O15648); assay: qHTS Assay to Find Inhibitors of T. brucei phosphofructokinase: hit validation (AID 492961);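 further: luminescence reports ADP formed as PFK phosphorylates fructose-6-phosphate with ATP; series mostly up to about 51 µM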
Procedure, shortened: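 PFK 1.25 nM, F6P 0.5 mM, ATP 0.1 mM, MgCl2 5 mM, 0.1 M TEA pH 8.0, Tween20 0.01%, BSA 0.1%; 45 min RT. ADP-Glo two-step detection, luminescence. qHTS titration; curve fitting with curve-class categorization.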

[10] = target: Flap endonuclease 1 (Homo sapiens) (UniProt P39748); assay: qHTS Validation Assay for the Inhibitors of Human Flap endonuclease 1 (FEN1) (AID 488816); further: potency means the concentration at half of the fitted maximal effect
Procedure, shortened: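 FEN1, dispensed as a 10 nM reagent, was preincubated with pin-transferred compounds for 15 min at room temperature before substrate was added (50 nM final). Plates were read at 0 and 15 min, and a four-parameter Hill equation was fitted to the concentration-response data.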

Chain of Chromobox protein homolog 1 (Homo sapiens) (P83916 whole entry, looked up): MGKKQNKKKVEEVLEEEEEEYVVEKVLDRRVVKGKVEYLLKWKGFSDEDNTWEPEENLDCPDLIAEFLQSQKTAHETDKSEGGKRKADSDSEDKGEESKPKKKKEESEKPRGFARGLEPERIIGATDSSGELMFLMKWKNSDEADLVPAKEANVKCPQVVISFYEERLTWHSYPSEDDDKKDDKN
Chain of Methanococcus maripaludis chaperonin (MmCpn) (Q6LX38 1-543): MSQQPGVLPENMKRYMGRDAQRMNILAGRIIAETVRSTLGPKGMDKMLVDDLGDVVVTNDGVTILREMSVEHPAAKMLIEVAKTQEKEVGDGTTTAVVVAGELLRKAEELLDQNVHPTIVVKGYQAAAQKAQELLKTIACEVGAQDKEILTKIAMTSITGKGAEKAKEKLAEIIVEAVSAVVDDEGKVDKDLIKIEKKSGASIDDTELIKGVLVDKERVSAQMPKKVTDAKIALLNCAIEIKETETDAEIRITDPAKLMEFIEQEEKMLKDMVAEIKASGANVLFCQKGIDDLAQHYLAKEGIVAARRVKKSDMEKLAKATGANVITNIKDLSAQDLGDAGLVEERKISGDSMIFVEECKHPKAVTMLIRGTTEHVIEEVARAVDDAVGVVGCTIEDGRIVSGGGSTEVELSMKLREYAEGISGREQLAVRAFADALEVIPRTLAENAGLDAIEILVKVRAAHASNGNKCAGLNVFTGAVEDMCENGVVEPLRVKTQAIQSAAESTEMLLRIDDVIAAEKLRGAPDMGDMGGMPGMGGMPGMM
Chain of ATP-dependent 6-phosphofructokinase (Trypanosoma brucei brucei) (O15648 whole entry, looked up): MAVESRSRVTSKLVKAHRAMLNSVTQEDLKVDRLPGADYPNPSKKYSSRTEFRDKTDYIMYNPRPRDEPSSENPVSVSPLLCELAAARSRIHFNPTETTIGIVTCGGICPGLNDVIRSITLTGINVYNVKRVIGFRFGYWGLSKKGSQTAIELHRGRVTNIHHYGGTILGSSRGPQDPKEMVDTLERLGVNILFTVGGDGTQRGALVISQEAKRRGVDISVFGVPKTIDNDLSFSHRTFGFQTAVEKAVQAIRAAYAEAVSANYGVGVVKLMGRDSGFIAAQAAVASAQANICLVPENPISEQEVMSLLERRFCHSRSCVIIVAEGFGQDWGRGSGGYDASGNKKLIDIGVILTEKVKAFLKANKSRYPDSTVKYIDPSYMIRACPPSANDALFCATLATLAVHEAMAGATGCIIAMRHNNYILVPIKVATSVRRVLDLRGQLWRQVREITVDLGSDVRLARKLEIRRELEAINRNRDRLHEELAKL
Chain of M-phase phosphoprotein 8 (Homo sapiens) (Q99549 whole entry, looked up): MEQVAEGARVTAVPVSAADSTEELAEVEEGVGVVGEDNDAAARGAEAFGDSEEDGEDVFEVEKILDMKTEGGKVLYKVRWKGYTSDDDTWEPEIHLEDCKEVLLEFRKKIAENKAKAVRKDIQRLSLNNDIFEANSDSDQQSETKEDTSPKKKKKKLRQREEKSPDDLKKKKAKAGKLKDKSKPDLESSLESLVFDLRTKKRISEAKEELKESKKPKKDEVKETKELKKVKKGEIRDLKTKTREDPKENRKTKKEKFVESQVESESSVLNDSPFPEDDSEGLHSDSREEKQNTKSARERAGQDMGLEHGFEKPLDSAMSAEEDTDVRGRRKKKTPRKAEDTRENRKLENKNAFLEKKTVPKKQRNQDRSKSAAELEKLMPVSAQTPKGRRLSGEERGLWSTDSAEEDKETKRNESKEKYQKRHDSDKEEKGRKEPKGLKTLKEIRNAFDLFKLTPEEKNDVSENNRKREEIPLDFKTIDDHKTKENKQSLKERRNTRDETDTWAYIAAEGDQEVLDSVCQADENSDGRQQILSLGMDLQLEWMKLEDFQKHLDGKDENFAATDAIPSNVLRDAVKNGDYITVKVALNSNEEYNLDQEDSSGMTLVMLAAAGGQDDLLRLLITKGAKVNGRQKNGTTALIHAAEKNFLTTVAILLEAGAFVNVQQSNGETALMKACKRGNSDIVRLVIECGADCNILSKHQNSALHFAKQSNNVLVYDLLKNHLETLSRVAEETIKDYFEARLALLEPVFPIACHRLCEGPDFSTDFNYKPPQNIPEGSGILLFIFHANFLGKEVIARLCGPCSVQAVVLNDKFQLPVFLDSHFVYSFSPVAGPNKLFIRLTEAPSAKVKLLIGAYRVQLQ
Chain of Flap endonuclease 1 (Homo sapiens) (P39748 whole entry, looked up): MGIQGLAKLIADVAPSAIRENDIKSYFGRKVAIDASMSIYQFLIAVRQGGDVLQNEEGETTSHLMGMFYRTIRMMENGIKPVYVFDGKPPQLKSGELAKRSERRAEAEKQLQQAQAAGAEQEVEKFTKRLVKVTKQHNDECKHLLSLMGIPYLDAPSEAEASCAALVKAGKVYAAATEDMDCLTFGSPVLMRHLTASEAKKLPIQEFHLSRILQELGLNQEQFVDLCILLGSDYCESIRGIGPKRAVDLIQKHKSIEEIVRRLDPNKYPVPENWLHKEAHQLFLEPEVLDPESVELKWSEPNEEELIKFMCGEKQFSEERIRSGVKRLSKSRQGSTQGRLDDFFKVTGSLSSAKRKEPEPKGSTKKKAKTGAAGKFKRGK
Chain of Thyrotropin receptor (Homo sapiens) (P16473 whole entry, looked up): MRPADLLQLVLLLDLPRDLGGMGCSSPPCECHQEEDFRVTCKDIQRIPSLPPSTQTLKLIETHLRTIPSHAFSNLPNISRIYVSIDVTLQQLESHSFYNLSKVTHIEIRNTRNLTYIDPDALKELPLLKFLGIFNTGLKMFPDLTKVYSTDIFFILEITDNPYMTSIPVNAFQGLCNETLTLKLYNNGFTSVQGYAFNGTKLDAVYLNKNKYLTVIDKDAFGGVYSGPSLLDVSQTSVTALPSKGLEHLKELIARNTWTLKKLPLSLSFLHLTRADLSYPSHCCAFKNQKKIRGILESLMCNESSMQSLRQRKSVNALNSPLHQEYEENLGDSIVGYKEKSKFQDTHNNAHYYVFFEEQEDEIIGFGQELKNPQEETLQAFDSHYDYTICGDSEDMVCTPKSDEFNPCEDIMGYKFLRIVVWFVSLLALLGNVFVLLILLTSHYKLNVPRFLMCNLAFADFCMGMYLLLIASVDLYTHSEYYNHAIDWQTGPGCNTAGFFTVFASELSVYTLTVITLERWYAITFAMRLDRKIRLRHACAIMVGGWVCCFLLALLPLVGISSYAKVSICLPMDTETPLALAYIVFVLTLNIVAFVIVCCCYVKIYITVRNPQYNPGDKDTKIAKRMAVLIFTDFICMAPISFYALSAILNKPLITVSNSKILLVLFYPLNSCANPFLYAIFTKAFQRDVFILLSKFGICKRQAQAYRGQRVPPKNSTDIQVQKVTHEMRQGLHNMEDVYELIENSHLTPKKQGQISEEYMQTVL
Chain of Transient receptor potential cation channel subfamily V member 1 (Homo sapiens) (Q8NER1 whole entry, looked up): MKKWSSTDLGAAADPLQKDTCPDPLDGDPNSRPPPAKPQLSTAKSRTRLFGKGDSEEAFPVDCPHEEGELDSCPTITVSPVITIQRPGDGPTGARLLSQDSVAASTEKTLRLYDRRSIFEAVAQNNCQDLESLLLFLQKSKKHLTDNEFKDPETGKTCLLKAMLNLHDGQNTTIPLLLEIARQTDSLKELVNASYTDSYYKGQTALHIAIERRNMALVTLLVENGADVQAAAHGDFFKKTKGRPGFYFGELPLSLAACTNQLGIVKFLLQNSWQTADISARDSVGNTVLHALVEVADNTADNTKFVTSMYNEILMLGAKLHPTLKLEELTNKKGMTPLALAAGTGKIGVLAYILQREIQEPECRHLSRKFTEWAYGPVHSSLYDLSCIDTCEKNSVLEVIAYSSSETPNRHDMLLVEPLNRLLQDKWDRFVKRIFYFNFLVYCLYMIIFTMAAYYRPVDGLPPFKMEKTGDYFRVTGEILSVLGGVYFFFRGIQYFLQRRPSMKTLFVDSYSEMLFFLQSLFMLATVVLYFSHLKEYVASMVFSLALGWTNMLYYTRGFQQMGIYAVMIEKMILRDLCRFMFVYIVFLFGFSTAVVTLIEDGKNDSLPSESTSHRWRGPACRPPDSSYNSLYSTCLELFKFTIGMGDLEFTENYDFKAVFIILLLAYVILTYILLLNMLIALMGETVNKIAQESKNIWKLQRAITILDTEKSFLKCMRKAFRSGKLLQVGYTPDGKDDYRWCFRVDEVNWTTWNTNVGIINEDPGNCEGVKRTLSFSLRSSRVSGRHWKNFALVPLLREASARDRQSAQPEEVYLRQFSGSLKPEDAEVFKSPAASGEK
Chain of D(1A) dopamine receptor (Homo sapiens) (P21728 whole entry, looked up): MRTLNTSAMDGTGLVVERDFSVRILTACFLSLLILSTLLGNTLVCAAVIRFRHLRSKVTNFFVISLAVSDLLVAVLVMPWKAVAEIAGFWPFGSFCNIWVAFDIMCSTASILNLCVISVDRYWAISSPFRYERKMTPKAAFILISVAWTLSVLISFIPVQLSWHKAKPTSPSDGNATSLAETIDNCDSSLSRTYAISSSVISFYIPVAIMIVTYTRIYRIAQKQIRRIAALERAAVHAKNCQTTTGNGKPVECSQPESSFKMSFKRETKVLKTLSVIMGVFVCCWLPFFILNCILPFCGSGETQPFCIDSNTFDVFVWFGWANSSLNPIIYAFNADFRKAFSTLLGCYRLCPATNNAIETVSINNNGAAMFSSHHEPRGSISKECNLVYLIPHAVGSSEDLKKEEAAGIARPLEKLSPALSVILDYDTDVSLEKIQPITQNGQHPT

Structure (SMILES) | Potency [1] | Potency [2] | outcome [3] | outcome [4] | outcome [5] | Potency [6] | Potency [7] | Potency [8] | outcome [9] | Potency [10]
O=c1n(CCCN2CCN(c3cccc(Cl)c3)CC2)nc2ccccn12 | inactive | inactive | inactive | inactive | inactive | inactive | inactive | 11.2 µM (active) | inactive | 
Clc1cccc(Cl)c1NC1=NCCN1 | inactive | inactive | inactive | inactive | inactive | inactive | inactive | inactive |  | 
O=NN(CCCl)C(=O)NCCCl | inactive | inactive | inactive | inactive | inactive | inactive | inactive | inactive |  | 
CC(=O)Oc1ccccc1C(=O)O | inactive | inactive | inactive | inactive | inactive | inactive | inactive | inactive | inactive | 
N=c1nc(N2CCCCC2)cc(N)n1O | inactive | inactive | inactive | inactive | inactive | inactive | inactive | inactive |  | 
NCCc1ccc(O)c(O)c1 | inactive and 1.06 µM (active) | inactive | inactive | inactive |  |  |  |  |  | 0.844 µM (active)
c1ccc([C@H]2CN3CCSC3=N2)cc1 | inactive | inactive | inactive | inactive | inactive | inactive | inactive | inactive |  | 
NC(N)=NC(=O)c1nc(Cl)c(N)nc1N | inactive | inactive | inactive | inactive | inactive | inactive | inactive | inactive |  | 
Cc1[nH]c(=O)c(C#N)cc1-c1ccc2nccn2c1 | inactive | inactive | inactive | inactive | inactive | inactive |  | inactive | inactive | 
CC(C)C[C@H](NC(=O)[C@@H](O)[C@H](N)Cc1ccccc1)C(=O)O | inactive | inactive | inactive | inactive | inactive | inactive | inactive | inactive | inactive | 
NNCCc1ccccc1 | inactive | inactive | inactive | inactive | inactive | inactive | inactive | inactive | inactive | inactive
O=c1[nH]cnc2[nH]ncc12 | inactive | inactive | inactive | inactive |  | inactive | inactive | inactive |  | inactive
CCn1cc(C(=O)O)c(=O)c2cc(F)c(N3CCNC(C)C3)c(F)c21 (stereo unspecified) | inactive | inactive | inactive | inactive | inactive | inactive | inactive | inactive |  | 
Cn1cnc([N+](=O)[O-])c1Sc1ncnc2nc[nH]c12 | inactive | inactive | inactive | inactive | inactive | inactive | inactive | inactive |  | 
CCCC(CCC)C(=O)O | inactive | inactive | inactive | inactive | inactive | inactive | inactive | inactive | inactive | inactive
CC(C)(C)NCC(O)c1ccc(O)c(CO)c1 (stereo unspecified) | inactive | inactive | inactive | inactive | inactive | inactive | inactive | inactive |  | 
CNC[C@H](O)c1cccc(O)c1 | inactive | inactive | inactive | inactive | inactive | inactive | inactive |  | inactive | 
NS(=O)(=O)c1cc2c(cc1Cl)NC=NS2(=O)=O | inactive | inactive | inactive | inactive | inactive | inactive | inactive | inactive |  | inactive
O=C1CCc2cc(OCCCCc3nnnn3C3CCCCC3)ccc2N1 | inactive | inactive | inactive | inactive | inactive | inactive | inactive | inactive |  | 
Cc1[nH]c(=O)c(C#N)cc1-c1ccncc1 | inactive | inactive | inactive | inactive | inactive | inactive | inactive | inactive | inactive | 
O=C1CCC(N2C(=O)c3ccccc3C2=O)C(=O)N1 (stereo unspecified) | inactive | inactive | inactive | inactive | inactive | inactive | inactive | inactive |  | 
CC(C)(Sc1ccc(CCN(CCCCC2CCCCC2)C(=O)NC2CCCCC2)cc1)C(=O)O | 56.2 µM (active) and inactive | 56.2 µM (active) | inactive | inactive | inactive | 11.2 µM (active) | inactive |  |  | 
